Screening data as filed in PubChem.
This is a sample that favours compounds with a hit; in the whole collection about 28% have one here.
CYP2C19 act: increases human CYP2C19 enzyme activity; P33261; recombinant CYP2C19, luciferin-H EGE luminescence; active compounds read high; 0 = fully inhibited enzyme, 1 = untreated enzyme; activation factor at 5 µM; 96,000 tested, under 10 active;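 active = activation factor of at least 2 at 5 µM in the primary screen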;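 also: 0 = wells with 2.5 mM tranylcypromine and 1 = vehicle-only wells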
Target sequence (P33261 whole entry, looked up): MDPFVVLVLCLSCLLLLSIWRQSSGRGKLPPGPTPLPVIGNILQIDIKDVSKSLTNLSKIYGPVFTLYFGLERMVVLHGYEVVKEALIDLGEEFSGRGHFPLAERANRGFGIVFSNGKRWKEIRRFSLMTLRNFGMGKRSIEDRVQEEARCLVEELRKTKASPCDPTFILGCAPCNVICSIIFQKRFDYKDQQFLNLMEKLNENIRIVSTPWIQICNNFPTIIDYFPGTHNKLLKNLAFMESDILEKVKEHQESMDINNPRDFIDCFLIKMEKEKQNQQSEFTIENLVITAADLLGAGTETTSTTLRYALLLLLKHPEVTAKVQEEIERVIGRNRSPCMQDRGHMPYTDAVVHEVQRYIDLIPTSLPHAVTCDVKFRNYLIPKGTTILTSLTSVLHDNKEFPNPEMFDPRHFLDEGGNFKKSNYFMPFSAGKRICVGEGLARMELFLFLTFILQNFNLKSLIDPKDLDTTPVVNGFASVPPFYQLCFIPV
CD11b adhes enh: increases human CD11b/CD18 adhesion to fibrinogen; K562 CD11b/CD18 adhesion to fibrinogen, ATPlite luminescence; activation, % at 10 µM; 0.07% of 93,000 active;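 active = 10 µM primary screen giving 50% or more activity, confirmed by 40% or more on retest at that dose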
CD11b adhes inh: blocks human CD11b/CD18 adhesion to fibrinogen. inhibition, % at 10 µM. P05107+P11215. AID 1497. K562 CD11b/CD18 adhesion to fibrinogen, ATPlite luminescence; Mn2+ added to activate the integrin. 0.54% of 93,000 active;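 active = primary inhibition of 50% or more at 10 µM, then 40% or more on retest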
CYP2C19 inh: blocks human cytochrome P450 2C19 | CYP2C19 Supersomes, luciferin-H EGE luminescence, 30 min | inhibition, % at 5 µM | 21% of 96,000 active;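 active = CYP2C19 inhibition above a set limit at 5 µM in the primary screen, cut at about 50% in these data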;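 also: plate controls were negative control wells for no effect and 2.5 mM tranylcypromine positive control for full effect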
CYP2C9 act: CYP2C9 (human) activation; recombinant CYP2C9, luciferin-H conversion, luminescence; active compounds read high; factor 1 = untreated enzyme, 0 = blocked; activation factor at 5 µM; 1.4% of 96,000 active;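 active = activation factor of 2 or more for CYP2C9 at a 5 µM dose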;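 also: 0 = sulfaphenazole-blocked wells and 1 = vehicle-only wells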
CYP2C9 inh: inhibitors of human CYP2C9 | CYP2C9 Supersomes, luciferin-H conversion, luminescence | inhibition, % at 5 µM | 20% of 96,000 active | AID 777;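 active = blocking of liver enzyme CYP2C9 beyond about 50% at 5 µM, limit read from the data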
* marks the source's active call; other numbers are inactive results; x = not tested or not shown.

SMILES | CYP2C19 act | CD11b adhes enh | CD11b adhes inh | CYP2C19 inh | CYP2C9 act | CYP2C9 inh
CCSc1nc(-c2ccc(OC)cc2)cc(-c2ccccc2)c1C#N | 0.7 | 12 | -3 | 31 | 0.3 | 66*
CCOc1cc(CNc2ccc3c(c2)CCC3)ccc1OC | 0.4 | -3 | -25 | 56* | 0.8 | 23
O=C(NCC1CCCO1)C(c1cccs1)N(C(=O)c1ccc(CN2CCOCC2)o1)c1ccc(Cl)cc1 (stereo unspecified) | x | -1 | -1 | x | x | x
Cc1c(C(=O)NC(C)C)sc2ncn(CC(=O)N3CCC(C)CC3)c(=O)c12 | 0.6 | 5 | -10 | 39 | 0.4 | 63*
CCOC(=O)c1c(NC(=O)C2c3ccccc3Oc3ccccc32)sc(C(=O)N(CC)CC)c1C | 0.6 | -4 | -5 | 39 | 0 | 98*
CN(C(=O)CSc1nc(-c2ccccc2)cs1)C1CCS(=O)(=O)C1 (stereo unspecified) | 0.4 | -2 | -3 | 60* | 4* | -304
O=[N+]([O-])c1ccc(-c2ccc(/C=N/c3c(-c4ccco4)nc4ccccn34)o2)cc1 | 1 | 0 | 18 | -3 | 0.9 | 10
CCOC(=O)c1[nH]c(C)c(C(=O)N2CCN(c3cccc(Cl)c3)CC2)c1C | 0.3 | 2 | 10 | 68* | 0.1 | 88*
Cc1ccc(Oc2nn[nH]n2)cc1 | 1.1 | x | x | -5 | 0.3 | 70*
CCc1ccc(-c2ccc(C(=O)C(F)(F)F)[nH]2)cc1 | 0.9 | x | x | 11 | 0.9 | 10
CC(=O)NC(CCS(C)(=O)=O)C(=O)Nc1ccccc1Cl (stereo unspecified) | 0.9 | -1 | -2 | 11 | 0.9 | 10
O=c1cc(O)nc2n1CCCS2 | 1.1 | 2 | -10 | -8 | 1 | -5
Cc1ccc(OC(=O)c2ccc(N3CCOCC3)c([N+](=O)[O-])c2)cc1 | 1 | 6 | -4 | 2 | 1 | 0
COC(=O)c1cc(NS(=O)(=O)c2ccc(N3CCCCCC3)c([N+](=O)[O-])c2)cc(C(=O)OC)c1 | 1 | -8 | 12 | -3 | 0.8 | 24
CCOc1ccc(OCC)c(S(=O)(=O)N2CCC(C)CC2)c1 | 0.4 | 5 | -12 | 60* | 0.7 | 34
CCCC(=O)NCCc1ccc(F)cc1 | 0.7 | -6 | -1 | 30 | 0.9 | 9
CCn1cc(C2=NOC(C(=O)Nc3cc(C)nn3-c3ccccc3)C2)c(C)n1 (stereo unspecified) | 1.1 | -3 | 4 | -12 | 1.1 | -8
CCC(C)C(NC(=O)OC(C)(C)C)C(=O)NC(C(=O)N1CCCC1C(N)=O)C(C)CC (stereo unspecified) | 1 | 3 | -6 | 4 | 1 | -3
CN(C)C(=C(C#N)C#N)N1CCN(c2ccc(Cl)c(Cl)c2)CC1 | 0.4 | x | x | 56* | 0.4 | 64*
COC(=O)c1ccc(CSc2nc3ccc(S(=O)(=O)N4CCOCC4)cc3[nH]2)cc1 | x | -3 | 25 | x | x | x
CN(CCNC(=O)C1CCN(S(=O)(=O)c2cnc[nH]2)CC1)Cc1ccccc1 | 0.6 | -5 | 5 | 40 | 0.5 | 52*
COc1cc(OC)cc(-c2nc3ccccc3s2)c1 | 1 | x | x | 2 | 0.8 | 19
Cn1c(SCc2ccccc2F)nc2cccnc21 | 0.4 | -2 | -4 | 63* | 0.8 | 25
CCN1CCN(CCCNC(=O)C2CCCN(c3nnc(-n4cccc4)s3)C2)CC1 (stereo unspecified) | 0.9 | 2 | -18 | 6 | 0.8 | 19
CC1(C)CC(=O)C2=C(C1)N(c1ccc(F)cc1)C(N)=C(C#N)C2c1cccs1 (stereo unspecified) | 1 | 1 | 6 | -2 | 0.9 | 10
SMILES | CYP2C19 act | CD11b adhes enh | CD11b adhes inh | CYP2C19 inh | CYP2C9 act | CYP2C9 inh
COc1ccc(-c2nnc3n2C(C)(C)Cc2cc(OC)c(OC)cc2-3)cc1 | 0.9 | 1 | -10 | 13 | 1.6 | -63
O=C(Nc1nc(-c2ccccc2)cs1)C1c2ccccc2Oc2ccccc21 | 0.9 | 33 | -12 | 12 | 0.3 | 72*
N#Cc1c(-c2ccccc2)nc(-c2ccccc2)nc1N1CCOCC1 | 1.1 | -2 | 14 | -11 | 1.1 | -10
COC(=O)c1ccc(C2NC(=S)N(c3ccccc3)C(C)=C2C(=O)Nc2ccccc2OC)cc1 (stereo unspecified) | 0.2 | -4 | -3 | 80* | 0.2 | 81*
Cc1ccc(N(C(=O)Cn2nnc3ccccc32)C(C(=O)NC2CCCCC2)c2cn(C)nc2C)cc1 (stereo unspecified) | 0.3 | -1 | -12 | 67* | 0.9 | 12
CC(NC(=O)/C(C#N)=C/c1cn[nH]c1-c1ccccc1)c1ccccc1 (stereo unspecified) | 0.6 | -2 | -6 | 39 | 0.7 | 29
